Rows were chosen to be rich in hits. Some 4% of all compounds tested hit in one or more screens of this group.
Mtb UGM inh: blocks M. tuberculosis UGM enzyme | P9WIQ1 | purified UGM, fluorescence polarization probe displacement | inhibition, % at 10 µM | 0.06% of 320,000 active | AID 504406; in the data active means inhibition above about 10%, passing the limit was not always enough
Target sequence (P9WIQ1 whole entry, looked up): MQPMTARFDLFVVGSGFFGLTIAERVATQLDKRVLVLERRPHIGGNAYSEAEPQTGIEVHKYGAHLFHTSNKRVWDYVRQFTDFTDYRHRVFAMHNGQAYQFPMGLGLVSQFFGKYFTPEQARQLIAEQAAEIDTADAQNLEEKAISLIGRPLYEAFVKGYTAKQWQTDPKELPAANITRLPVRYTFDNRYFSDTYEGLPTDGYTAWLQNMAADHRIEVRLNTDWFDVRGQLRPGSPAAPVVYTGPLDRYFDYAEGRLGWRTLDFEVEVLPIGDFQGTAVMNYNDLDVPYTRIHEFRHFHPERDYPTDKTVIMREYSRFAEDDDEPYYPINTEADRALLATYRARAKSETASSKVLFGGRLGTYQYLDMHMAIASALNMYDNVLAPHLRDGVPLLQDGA
Rv3671c inh: inhibitors of M. tuberculosis serine protease Rv3671c; 0.048% of 320,000 active; P9WHR9; inhibition, % at 5.96 µM; AID 2606; in the data active means inhibition above about 38%;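 further: extracellular domain of Rv3671c used as enzyme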
GDH-TPI counter-1: GDH-TPI coupled enzyme inhibition counter-screen; GDH-TPI coupled enzyme counterscreen, NADH absorbance; inhibition, % at 4.8 µM; 1.2% of 360,000 active; AID 588335; in the data active means inhibition above about 30%
Mtb betalactam: beta-lactam sensitization of Mtb H37Rv. M. tuberculosis H37Rv growth with meropenem, percent inhibition. inhibition, % at 25 µM. 0.27% of 330,000 active. AID 434955; call rule not given here;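 further: growth measured after seven days incubation then overnight dye step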
RecA intein inh: Mtb RecA intein splicing inhibition; cell-free RecA intein splicing, fluorescence; inhibition, % (no concentration beside the values); 0.75% of 290,000 active; AID 2221; in the data active means inhibition above about 30%
Mtb FBA inh: inhibitors of M. tuberculosis fructose-bisphosphate aldolase; inhibition, % at 1 µM; purified M. tuberculosis FBA, fluorescence read-out; P9WQA3; 2.3% of 360,000 active
Mtb FBA confirm: confirmation of M. tuberculosis fructose-bisphosphate aldolase inhibitors. purified M. tuberculosis FBA, fluorescence read-out. 78% of 5,600 active. inhibition, % at 1 µM. AID 651616. shares compounds with Mtb FBA inh
GDH-TPI counter-2: counter-screen for M. tuberculosis FBA inhibitors: GDH-TPI coupled enzyme inhibition. shares compounds with Mtb FBA inh. GDH-TPI coupled enzyme counterscreen, fluorescence. inhibition, % at 1 µM. 81% of 5,600 active; in the data active means inhibition above about 10%
GDH-TPI dose: counter-screen for M. tuberculosis FBA inhibitors: GDH-TPI dose response; shares compounds with Mtb FBA inh; GDH-TPI coupled enzyme assay, fluorescence, artifact counterscreen; IC50, µM; 79% of 170 active; call rule not given here
Numbers stand for hits; - = inactive; . = not tested or not shown; + = active, no number. Unless noted, no stated cut-off is given here; in the data, active means inhibition above about 27%; inactive means the rest.

SMILES | Mtb UGM inh | Rv3671c inh | GDH-TPI counter-1 | Mtb betalactam | RecA intein inh | Mtb FBA inh | Mtb FBA confirm | GDH-TPI counter-2 | others
Cc1cc(-c2n[nH]c(=S)o2)c(C)n1-c1ccccc1 | - | - | . | - | - | . | . | .
Cc1ccc(NC(=S)NNC(=O)c2ccc(N3CCOCC3)c([N+](=O)[O-])c2)cc1C | - | - | - | - | - | - | . | .
COc1ccc(-c2ccc(S(=O)(=O)N3CCCC3)cc2)cc1 | - | - | - | - | - | - | . | .
CC(/C=N/NC(=O)c1cccs1)=C\c1ccco1 | - | - | - | - | - | - | . | .
CCc1ccccc1Oc1coc2cc(O)ccc2c1=O | - | - | - | - | - | 31 | 111 | 75
Cc1nn(-c2ccccc2)c(Cl)c1C1C(C#N)=C(N)Oc2c1c(C)nn2-c1ccccc1 (configuration not stated) | - | - | - | - | - | - | . | .
CC(C)(C)S(=O)N1Cc2cc(C(=O)Nc3ccc(-c4ccccc4)cc3)nc(-c3cccc(-c4cc5ccccc5o4)c3)c2[C@@H]1CCO (some centres not stated) | . | . | . | . | . | - | . | .
COc1cccc(NC(=O)C(C)Sc2nnc(C3CC3)n2C2CC2)c1 (configuration not stated) | . | - | - | - | . | - | . | .
CCC(=O)Nc1nnc(-c2cccs2)s1 | - | - | - | - | - | 27.0 | - | -
Cc1c(C)c2ccc(OCC(=O)NCCN3CCOCC3)cc2oc1=O | - | - | - | - | - | 97.5 | - | -
O=C(COc1ccc2c(c1)oc(=O)c1ccccc12)NCCCN1CCOCC1 | - | - | - | - | - | 98.2 | 92.7 | 77.7
Cc1nc2c(c(C)nn2-c2ccccc2)c(C)c1CCC(=O)Nc1ccc(CN2CCCC2)cc1 | - | - | - | - | - | 30 | 66 | 49
COc1ccc2cc3cc(C(=O)N4CC(C)CC(C)C4)oc3nc2c1 (configuration not stated) | - | - | - | - | - | - | . | .
O=C(CNC1CCCCC1)Nc1cc(S(=O)(=O)N2CCOCC2)ccc1Cl | - | - | - | - | - | 106 | + | +
O=C(O)CCC(=O)Nc1ccc(N=Nc2ccccc2)cc1 | . | . | - | . | - | - | . | .
Nc1c(C(=O)NCCc2ccccc2)sc2nc(N3CCOCC3)c3c(c12)CCCC3 | - | - | - | - | - | 82 | - | 14
CCN(CC)c1ccc2c(C)cc(=O)oc2c1 | - | - | - | - | . | 107.9 | 124.9 | 88.0
COc1ccc2c(c1)nc(NCCO)n2C | - | - | - | - | - | 37 | 187 | 170
Cc1cc2c(c(N)n1)c(=O)oc1ccccc12 | - | - | - | - | - | 39.8 | - | -
CCOC(=O)C1CCN(C(=O)COc2ccc3c(C)cc(=O)oc3c2)CC1 | - | - | - | - | - | 35 | 148 | 136
COc1ccc(OCCn2c(C)c(/C=N/n3cnnc3)c3ccccc32)cc1 | - | - | - | - | - | - | . | .
Cc1ccc(S(=O)(=O)c2cc3c(=O)n4ccccc4nc3n(CCc3ccccc3)c2=N)cc1 | - | - | - | - | - | - | . | .
Cc1ccc(Oc2ncc(CN3CCOCC3)s2)cc1 | - | - | - | - | - | 38 | 50 | 44
CCC(C)(C)NC(=S)Nc1ccc(-c2nc3ccc(C)cc3s2)cc1 | - | - | - | - | - | 92 | - | -
COc1ccc(C(=O)NC2CCSc3ccccc32)cc1S(=O)(=O)N1CCOCC1 (configuration not stated) | - | - | - | - | - | - | . | .
Cc1c(C)c2c(OCC(=O)NCC(C)C)cc3c(c2oc1=O)CCC(C)(C)O3 | - | . | - | - | - | 57 | + | 190
Cc1ccc2[nH]ccc(=O)c2c1 | - | - | - | - | - | 30 | 52 | 39
O=C(N/N=C/C=C/c1ccccc1)c1ccccn1 | - | - | 35 | - | - | 65 | 180 | 174
CC(C)(C)NC(=O)c1nc2nc(-c3ccccc3)cc(C(F)(F)F)n2n1 | - | - | - | - | - | 32 | 91 | 62
